# Assays:
# [1] = tested on: Vero E6 infected with SARS-CoV-2; test: morphology score (similarity to uninfected cells); higher = more like uninfected cells; details: 24 h
# [2] = tested on: Vero E6 infected with SARS-CoV-2; test: SARS-CoV-2 infection rate relative to infected DMSO; higher = more infection, active = 60 or less; details: 24 h
SMILES,morphology score [1],SARS-CoV-2 infection rate [2]
O=C1NC(=O)[C@@H](c2cn3c4c(cccc24)CCC3)[C@@H]1c1c[nH]c2ccccc12 [tivantinib] (10 µM),-0.141,107% (inactive)
OCCCNc1cc(-c2ccnc(Nc3cccc(Cl)c3)n2)ccn1 (10 µM),-0.158,98% (inactive)
COC(=O)C1=C(C)NC(C)=C([N+](=O)[O-])[C@@H]1c1ccccc1C(F)(F)F (racemic) (10 µM),0.192,91.8% (inactive)
CC(C)OC(=O)N1CCC(Oc2ncnc3c2cnn3-c2ccc(S(C)(=O)=O)cc2F)CC1 (10 µM),0.0759,98% (inactive)
CC(Oc1ccc(O)cc1)(P(=O)(O)O)P(=O)(O)O (10 µM),0.0418,107% (inactive)
Clc1cc(Cl)c(OCC#CI)cc1Cl [haloprogin] (10 µM),0.57,32% (active)
Cc1ccc(S(=O)(=O)NCl)cc1 [chloramine-T] (10 µM),0.043,104% (inactive)
CCOCCOc1ccccc1C(N)=O [etosalamide] (10 µM),0.0693,104% (inactive)
CCCOC(=O)c1ccc(O)cc1 [propyl 4-hydroxybenzoate] (10 µM),-0.0462,111% (inactive)
Cc1cccc(Nc2cc(Cl)nc(SCC(=O)O)n2)c1C [pirinixic-acid] (10 µM),0.0216,108% (inactive)
O=C(NC1CCC1)c1ccc(C#Cc2cccc(F)c2)nc1 (10 µM),0.0178,99% (inactive)
CCCN1CCCC[C@H]1C(=O)Nc1c(C)cccc1C [ropivacaine] (10 µM),0.0192,104% (inactive)
C(=C\c1ccccc1)/CN1CCN(CCOC(c2ccccc2)c2ccccc2)CC1 (10 µM),0.33,82.5% (inactive)
O=C(Nc1cccc(Cl)c1)c1ccccn1 (10 µM),0.228,106% (inactive)
Nc1ccc(-c2ccc3ncc4ccc(=O)n(-c5cccc(C(F)(F)F)c5)c4c3c2)cn1 [torin-2] (10 µM),0.162,86.5% (inactive)
CCCC(=O)C1CCN(c2ncnc3c2CN(C(=O)c2ccc(-c4ccccc4)cc2)CC3)CC1 (10 µM),0.0512,104% (inactive)

SMILES,morphology score [1],SARS-CoV-2 infection rate [2]
Cc1ccc(NC(=O)c2ccc(CN3CCN(C)CC3)cc2)cc1Nc1nccc(-c2cccnc2)n1 [imatinib] (10 µM),0.738,37% (active)
CCc1cc(O)c(Oc2ccc(C(N)=O)cc2F)cc1F (10 µM),0.0909,95.5% (inactive)
C#Cc1cccc2c1c(C(=O)c1ccc(Cn3c(C)nc4cnccc43)c(F)c1)cn2C(=O)N(C)C (10 µM),0.159,106% (inactive)
O=C(O[C@H]1C[N+]2(CCCOc3ccccc3)CCC1CC2)C(O)(c1cccs1)c1cccs1 [aclidinium] (10 µM),0.136,100% (inactive)
COc1cc(N)c(Cl)cc1C(=O)NC1CN2CCC1CC2 (centres undefined) [zacopride] (10 µM),0.169,89% (inactive)
O=C(c1ccc(OCCN2CCCCC2)cc1)c1c(-c2ccc(O)cc2)sc2cc(O)ccc12 [raloxifene] (0.833333 µM),0.0812,101% (inactive)
O=C(NC(Cc1cc(=O)[nH]c2ccccc12)C(=O)O)c1ccc(Cl)cc1 (centres undefined) [rebamipide] (10 µM),0.0758,104% (inactive)
CN(CCOP(=O)(O)O)C(=N)N [creatinol-phosphate] (10 µM),0.077,95.5% (inactive)
O=C(NCCCN1CCC2(CC1)OCc1ccccc12)[C@H]1CCCN1Cc1ccccc1 (10 µM),0.505,63.5% (inactive)
CCC(=O)c1cc(-c2ccc(Cl)cc2)n(-c2ccc(S(N)(=O)=O)cc2)c1C (10 µM),0.104,102% (inactive)
C[N+]1(C)CCC(OC(=O)C(O)(c2ccccc2)C2CCCC2)C1 (centres undefined) [glycopyrrolate] (10 µM),0.122,107% (inactive)
Cc1cc(SCc2sc(-c3ccc(C(F)(F)F)cc3)nc2C)ccc1OCC(=O)O (10 µM),0.0978,98.5% (inactive)
Cc1cc(C)c(S(=O)(=O)Nc2ccccc2C(F)(F)F)c(C)c1 (10 µM),-0.0872,113% (inactive)
CC(=O)Oc1ccccc1C(=O)Nc1ncc([N+](=O)[O-])s1 [nitazoxanide] (10 µM),0.224,88% (inactive)
CCOC(=O)[C@@](C)(N)Cc1ccc(O)c(O)c1 [methyldopate] (10 µM),0.0423,108% (inactive)
CO/N=C(\C(=O)N[C@@H]1C(=O)N2C(C(=O)O)=C(CSc3nc(C)c(CC(=O)O)s3)CS[C@H]12)c1csc(N)n1 [cefodizime] (10 µM),0.129,101% (inactive)
